Experimental data from PubChem BioAssay AID1159580 (chemical genetic matrix, 2015).
Among all 5,500 compounds or so, about 2,000 (36%) were called active. Not shown: some 18% with an inconclusive outcome. Rule as the data show it: active = normalized growth mostly below about 0.91 (no sharp cut-off); inconclusive = no clear call, values can overlap the other calls; inactive = mostly above about 0.92. Some of the results follow.

Test: chemical genetic growth profiling, strain panel (AID 1159580);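 also: tested at 20 µM; growth read once vehicle control cultures reached saturation at 30 °C; 1 = growth at the plate median or of vehicle wells; lower values mean less growth of the strain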
Conditions: growth OD

Measured: normalized growth

O=C(O)/C=C/c1ccc(O)c(O)c1
inactive: S. cerevisiae deletion strains, locus YJR043C, strain POL32, stronger effect = lower value 1.01 | S. cerevisiae deletion strains, locus YJR066W, strain TOR1, stronger effect = lower value 0.95 | S. cerevisiae deletion strains, locus YKL009W, strain mrt4, stronger effect = lower value 1.05 | S. cerevisiae deletion strains, locus YKL068W, stronger effect = lower value 1.01 | S. cerevisiae deletion strains, locus YKL085W, strain MDH1 (second series), stronger effect = lower value 1.02 | S. cerevisiae deletion strains, locus YKL085W, strain MDH1, stronger effect = lower value 1.02 | S. cerevisiae deletion strains, locus YKL160W, strain elf1, stronger effect = lower value 1 | S. cerevisiae deletion strains, locus YKL190W, strain CNB1, stronger effect = lower value 1.01 | S. cerevisiae deletion strains, locus YKR001C, strain vps1, stronger effect = lower value 1 | S. cerevisiae deletion strains, locus YKR026C, strain gcn3, stronger effect = lower value 1 | S. cerevisiae deletion strains, locus YKR091W, strain srl3, stronger effect = lower value 1 | S. cerevisiae deletion strains, locus YLL001W, strain dnm1, stronger effect = lower value 0.992 | S. cerevisiae deletion strains, locus YLL026W, stronger effect = lower value 0.992 | S. cerevisiae deletion strains, locus YLL041C, strain sdh2, stronger effect = lower value 1 | S. cerevisiae deletion strains, locus YLR027C, strain aat2, stronger effect = lower value 0.989 | S. cerevisiae deletion strains, locus YLR039C, strain RIC1, stronger effect = lower value 1.01 | S. cerevisiae deletion strains, locus YLR058C, strain SHM2, stronger effect = lower value 1.01 | S. cerevisiae deletion strains, locus YLR102C, strain apc9, stronger effect = lower value 1.01 | S. cerevisiae deletion strains, locus YLR113W, strain HOG1, stronger effect = lower value 0.985 | S. cerevisiae deletion strains, locus YLR221C, strain rsa3, stronger effect = lower value 1 | S. cerevisiae deletion strains, locus YLR258W, strain gsy2, stronger effect = lower value 0.999 | S. cerevisiae deletion strains, locus YLR262C, strain YPT6 (second series), stronger effect = lower value 0.993 | S. cerevisiae deletion strains, locus YLR262C, strain YPT6, stronger effect = lower value 0.998 | S. cerevisiae deletion strains, locus YLR268W, strain sec22, stronger effect = lower value 1.03 | S. cerevisiae deletion strains, locus YLR320W, strain mms22, stronger effect = lower value 1.02 | S. cerevisiae deletion strains, locus YLR330W, strain CHS5, stronger effect = lower value 1.02 | S. cerevisiae deletion strains, locus YLR342W, strain FKS1 (second series), stronger effect = lower value 1.07 | S. cerevisiae deletion strains, locus YLR342W, strain FKS1, stronger effect = lower value 1.01 | S. cerevisiae deletion strains, locus YLR357W, strain rsc2, stronger effect = lower value 1.01 | S. cerevisiae deletion strains, locus YLR370C, strain arc18, stronger effect = lower value 1 | S. cerevisiae deletion strains, locus YLR371W, strain rom2, stronger effect = lower value 1.01 | S. cerevisiae deletion strains, locus YLR384C, strain iki3, stronger effect = lower value 0.999 | S. cerevisiae deletion strains, locus YLR418C, strain cdc73, stronger effect = lower value 1.05 | S. cerevisiae deletion strains, locus YML016C, strain PPZ1, stronger effect = lower value 1.01 | S. cerevisiae deletion strains, locus YML032C, strain rad52, stronger effect = lower value 0.998 | S. cerevisiae deletion strains, locus YML120C, strain ndi1, stronger effect = lower value 1.01 | S. cerevisiae deletion strains, locus YML124C, strain tub3, stronger effect = lower value 1 | S. cerevisiae deletion strains, locus YMR058W, strain fet3, stronger effect = lower value 1.01 | S. cerevisiae deletion strains, locus YMR078C, strain ctf18, stronger effect = lower value 1.01 | S. cerevisiae deletion strains, locus YMR125W, strain sto1, stronger effect = lower value 1 | S. cerevisiae deletion strains, locus YMR129W, stronger effect = lower value 1 | S. cerevisiae deletion strains, locus YMR205C, strain PFK2, stronger effect = lower value 0.999 | S. cerevisiae deletion strains, locus YMR223W, strain ubp8, stronger effect = lower value 0.997 | S. cerevisiae deletion strains, locus YMR231W, strain pep5, stronger effect = lower value 0.98 | S. cerevisiae deletion strains, locus YMR307W, strain GAS1, stronger effect = lower value 1.04 | S. cerevisiae deletion strains, locus YNL067W, strain RPL9B, stronger effect = lower value 0.994 | S. cerevisiae deletion strains, locus YNL071W, strain lat1, stronger effect = lower value 1.01 | S. cerevisiae deletion strains, locus YNL153C, strain GIM3, stronger effect = lower value 0.999 | S. cerevisiae deletion strains, locus YNL175C, strain NOP13, stronger effect = lower value 1 | S. cerevisiae deletion strains, locus YNL183C, strain NPR1, stronger effect = lower value 0.971 | S. cerevisiae deletion strains, locus YNL197C, strain WHI3, stronger effect = lower value 1.01 | S. cerevisiae deletion strains, locus YNL209W, strain ssb2, stronger effect = lower value 0.998 | S. cerevisiae deletion strains, locus YNL224C, strain SQS1, stronger effect = lower value 0.997 | S. cerevisiae deletion strains, locus YNL233W, strain BNI4, stronger effect = lower value 1 | S. cerevisiae deletion strains, locus YNL248C, strain rpa49, stronger effect = lower value 1 | S. cerevisiae deletion strains, locus YNL250W, strain rad50, stronger effect = lower value 1 | S. cerevisiae deletion strains, locus YNL271C, strain bni1, stronger effect = lower value 0.998 | S. cerevisiae deletion strains, locus YNL298W, strain CLA4, stronger effect = lower value 0.98 | S. cerevisiae deletion strains, locus YNL307C, strain MCK1, stronger effect = lower value 1.01 | S. cerevisiae deletion strains, locus YNL322C, strain KRE1 (second series), stronger effect = lower value 0.998 | S. cerevisiae deletion strains, locus YNL322C, strain KRE1, stronger effect = lower value 1.02 | S. cerevisiae deletion strains, locus YNR049C, strain mso1, stronger effect = lower value 1.01 | S. cerevisiae deletion strains, locus YNR052C, strain pop2, stronger effect = lower value 0.993 | S. cerevisiae deletion strains, locus YOL012C, strain htz1 0.725 | S. cerevisiae deletion strains, locus YOL147C, strain pex11, stronger effect = lower value 1.01 | S. cerevisiae deletion strains, locus YOR001W, strain rrp6, stronger effect = lower value 1.02 | S. cerevisiae deletion strains, locus YOR061W, strain CKA2, stronger effect = lower value 1.02 | S. cerevisiae deletion strains, locus YOR069W, strain VPS5, stronger effect = lower value 1.01 | S. cerevisiae deletion strains, locus YOR070C, strain gyp1, stronger effect = lower value 0.972 | S. cerevisiae deletion strains, locus YOR080W, strain dia2, stronger effect = lower value 1 | S. cerevisiae deletion strains, locus YOR083W, strain WHI5 (second series), stronger effect = lower value 1.01 | S. cerevisiae deletion strains, locus YOR083W, strain WHI5, stronger effect = lower value 1 | S. cerevisiae deletion strains, locus YOR106W, strain vam3, stronger effect = lower value 1.04 | S. cerevisiae deletion strains, locus YOR136W, strain idh2, stronger effect = lower value 1.02 | S. cerevisiae deletion strains, locus YOR144C, strain elg1, stronger effect = lower value 1.01 | S. cerevisiae deletion strains, locus YOR184W, strain ser1, stronger effect = lower value 1 | S. cerevisiae deletion strains, locus YOR231W, strain MKK1, stronger effect = lower value 1.03 | S. cerevisiae deletion strains, locus YOR265W, strain rbl2, stronger effect = lower value 0.988 | S. cerevisiae deletion strains, locus YOR270C, strain vph1, stronger effect = lower value 1 | S. cerevisiae deletion strains, locus YOR290C, strain snf2, stronger effect = lower value 1.01 | S. cerevisiae deletion strains, locus YOR316C, strain cot1, stronger effect = lower value 1 | S. cerevisiae deletion strains, locus YPL051W, strain arl3, stronger effect = lower value 0.994 | S. cerevisiae deletion strains, locus YPL055C, strain LGE1, stronger effect = lower value 1.01 | S. cerevisiae deletion strains, locus YPL078C, strain atp4, stronger effect = lower value 1 | S. cerevisiae deletion strains, locus YPL106C, strain sse1, stronger effect = lower value 0.992 | S. cerevisiae deletion strains, locus YPL240C, strain hsp82, stronger effect = lower value 1 | S. cerevisiae deletion strains, locus YPL256C, strain CLN2, stronger effect = lower value 0.985 | S. cerevisiae deletion strains, locus YPR119W, strain clb2, stronger effect = lower value 1.01 | S. cerevisiae deletion strains, locus YPR141C, strain kar3, stronger effect = lower value 1.04 | S. cerevisiae deletion strains, locus YPR163C, strain tif3, stronger effect = lower value 1 | S. cerevisiae deletion strains, locus YPR167C, strain met16, stronger effect = lower value 1.02 | S. cerevisiae deletion strains, strain wtn01, stronger effect = lower value 1.04 | S. cerevisiae strains, strain wild type, stronger effect = lower value 1.01
